# Assay outcomes from PubChem BioAssay.
# The list is not random: actives were taken first. Their share in the collection is about 3%.
# VDR inhibitor: Inhibitors of the vitamin D receptor (VDR): qHTS; 400,000 compounds, 0.93% hits; VDR-SRC2-3 peptide fluorescence polarization, 2 h; Vitamin D3 receptor (Homo sapiens), P11473; Potency, µM, inactives show max response, negative = inhibition, hits mostly inhibitors; AID 504847, 2011
#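 Fluorescence polarization assay of small-molecule disruption of VDR binding to coregulator peptide SRC2-3. Compounds and controls pin-transferred, then read after 2 h incubation at ambient room temperature.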
# KAT2A inh: qHTS Assay for Inhibitors of GCN5L2; Histone acetyltransferase KAT2A (Homo sapiens), Q92830; GCN5L2 HAT assay, ThioGlo1 CoA-SH fluorescence; Potency, µM (titrated, usually from 58.9 µM), for the others: at the highest dose activity change, negative = inhibition, actives largely listed as inhibitors; 390,000 compounds, 0.21% hits; AID 504327, 2011
#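 Preincubate 20nM GCN5L2 with compound 15 min, RT → add 50uM ThioGlo1 + 75uM H3(1-25) + 70uM acetyl-CoA → read fluorescence 0 and 20 min. Primary qHTS; fluorescent artifacts likely.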
# 12-LOX inh: Primary qHTS assay for inhibitors of human arachidonate 12S-lipoxygenase (ALOX12): Round 2. Polyunsaturated fatty acid lipoxygenase ALOX12 (Homo sapiens), P18054. purified 12hLO, xylenol orange hydroperoxide absorbance. Potency, µM (titrated, usually from 108 µM), inactives show at the highest dose activity change, negative = inhibition, hits mostly inhibitors. 580,000 compounds, 1.1% hits. AID 1671190, 2021
#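 Purified human 12hLO (150 nM final) in 25 mM Hepes, 0.01% Triton X-100, pH 7.0 was preincubated 15 min at room temperature with compound. Then 40 uM arachidonic acid was added, 30 min. Hydroperoxide was read by Fe-XO absorbance ratio 573/405 nm.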
# PLK1 PBD block: qHTS for Inhibitors of PLK1-PDB (polo-like kinase 1 - polo-box domain): Primary Screen | Serine/threonine-protein kinase PLK1 (Homo sapiens), P53350 | Plk1 PBD binding of FITC phosphopeptide, fluorescence polarization | Potency, µM, inactives show max response, negative = inhibition, usual class: inhibitors | 360,000 compounds, 2.8% hits | AID 720504, 2013; note: series mostly up to about 57 µM; nearly all actives have a fitted effect of over 65% in size
# Target sequence (P53350 whole entry, looked up, the tested form may be a part): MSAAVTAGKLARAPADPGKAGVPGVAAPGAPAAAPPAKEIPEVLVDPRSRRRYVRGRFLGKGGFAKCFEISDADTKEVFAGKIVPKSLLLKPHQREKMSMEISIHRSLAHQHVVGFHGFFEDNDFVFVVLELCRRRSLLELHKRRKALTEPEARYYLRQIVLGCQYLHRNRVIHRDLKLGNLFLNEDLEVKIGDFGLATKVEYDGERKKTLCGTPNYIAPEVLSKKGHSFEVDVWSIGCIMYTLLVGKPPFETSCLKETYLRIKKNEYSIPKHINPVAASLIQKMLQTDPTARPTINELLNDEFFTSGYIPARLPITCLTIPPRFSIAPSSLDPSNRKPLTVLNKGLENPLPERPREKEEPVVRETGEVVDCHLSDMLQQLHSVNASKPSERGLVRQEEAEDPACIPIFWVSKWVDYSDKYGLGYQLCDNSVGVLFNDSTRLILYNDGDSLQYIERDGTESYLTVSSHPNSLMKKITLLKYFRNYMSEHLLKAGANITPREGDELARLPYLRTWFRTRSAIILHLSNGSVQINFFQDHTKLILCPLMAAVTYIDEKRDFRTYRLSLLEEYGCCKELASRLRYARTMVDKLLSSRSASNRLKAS
# The depositor's hits bear a star; ? = inconclusive; . = no result shown; [ ] = another dose, or the depositor's remark. Calls come from the whole dose curve; as a rule, active = well fitted curve in the direction sought with a large enough effect; inconclusive = small, poorly fitted or top-dose-only effect, or another doubt; inactive = no such curve, though single readings can be large; an effect the other way counts as inactive or inconclusive. % is set by controls: 0 for no effect and ±100 for the full control effect; potency is the fitted concentration of half-maximal effect.
SMILES,VDR inhibitor,KAT2A inh,12-LOX inh,PLK1 PBD block
Cc1c(/C=C(\CC(=O)O)c2nc3ccccc3s2)cc(C#N)n1C,?,-13%,-4%,27µM*
COCCC(=O)N1CCC(Oc2ccc(C(=O)N3CCCC(OC)C3)cc2)CC1 (stereo unspecified),-12%,-5%,1%,27µM*
COc1ccc(/C(=C/Nc2cccc(Br)c2)C(C)=O)cc1OC,4%,1%,5%,27µM*
COC(=O)c1cn(C(=O)c2cc(C)cc(C)c2)c2ccccc12,-24%,-7%,-1%,21µM*
O=C(Nc1nn[nH]n1)c1cccc(S(=O)(=O)N2CCCCCC2)c1,.,.,10µM*,.
COCCN1C(=O)c2ccccc2C(C(=O)Nc2nc(C)c(C)s2)C12CCCCC2 (stereo unspecified),.,.,36%,.
S=c1[nH]nc(-c2ccc(Br)o2)n1Cc1ccccc1,-16%,-5%,1.6µM*,-24%
COc1ccc(-c2coc3cc(OC(C)=O)ccc3c2=S)cc1,?,.,?,12µM*
Cc1oc(-c2cccs2)nc1CC(=O)Nc1ccccc1O,.,.,-24%,.
CNC(=S)N1CCN(c2ccc([N+](=O)[O-])cc2)CC1,-8%,-3%,-2%,-17%
CC1(C)C2CCC1(C)C(OC(=O)C[n+]1ccccc1N)C2 (stereo unspecified),-11%,2%,-1%,0%
Cc1ccc(C(=O)N2CCC3(CC2)N(c2ccccc2)C(=O)CS3(=O)=O)cc1F,.,.,10%,.
O=C(NC1CCCCC1)N1Cc2[nH]cnc2C[C@H]1c1nc(-c2ccc3ccccc3c2)no1,.,.,10µM*,.
CN(C)S(=O)(=O)c1ccc2[nH]cc(/C=C/c3nc4ccccc4c(=O)n3-c3ccccc3)c2c1,-10%,-20%,-7%,-5%
O=C(O/N=C1/CCSc2ccccc21)c1ccc(F)cc1,8%,13%,-16%,-1%
COc1cc(CN2CCNC(=O)C2CC(=O)N(C)Cc2cccnc2)cc(OC)c1 (stereo unspecified),-24%,-8%,-3%,15µM*
O=[N+]([O-])c1cccc(SSc2cccc([N+](=O)[O-])c2)c1,4µM*,.,2.5µM*,0.38µM*
C=C1c2cccc(O)c2C(O)=C2C(=O)[C@]3(O)C(O)=C(C(N)=O)C(=O)[C@@H](N(C)C)[C@@H]3[C@@H](O)[C@H]12,-7%,-12%,-11%,?
CC(=O)C1=C(O)C(=O)N(c2ccc(Br)cc2)C1c1ccc(Br)cc1 (stereo unspecified),?,-10%,7.9µM*,-14%
O=C(C1CCCC1)N1Cc2ccccc2CC2(CCCN(Cc3ccccc3)C2)C1 (stereo unspecified),.,.,5%[6.33 µM],.
S=C(NCc1ccco1)Nc1ccc(Br)cn1,-19%,?,?,?
COC(=O)c1c(NC(=O)Cc2cccs2)sc2c1CCC(C)C2 (stereo unspecified),-4%,-3%,?,21µM*
Cc1cc(C)c(NC(=O)c2cc(C)nc3ccccc23)c(C)c1,.,.,-25%,.
C/C=C/C=C/C(=O)N1CC2(CC(c3cccc(NC(=O)CCCCC)c3)=NO2)C[C@H]1C(N)=O (stereo partly specified),79µM*,-5%,?,-29%
CCOC(=O)C1=NOC(COc2ccccc2C=O)C1 (stereo unspecified),?,-14%,20%,27µM*
SMILES,VDR inhibitor,KAT2A inh,12-LOX inh,PLK1 PBD block
C=C(CN(C)C)C(=O)c1cc(OC)c(OC)cc1OC,50µM*,.,-27%,17µM*
CC(C)(C)NC(=O)C(c1cccc2ccccc12)n1c(=O)c(-c2ccco2)nc2ccccc21 (stereo unspecified),.,.,45µM*,?
COc1ccc(C2=CC(c3ccc(OC)c(OC)c3)NC(=S)N2)cc1 (stereo unspecified),-1%,3%,?,?
S=c1[nH]nc(COc2ccccc2)n1/N=C/c1ccccc1Cl,-28%,0%,?,27µM*
CO/N=C/NC(=O)c1ccc([N+](=O)[O-])c(CS(=O)(=O)c2ccc(Cl)cc2)c1,?,-11%,0%,3µM*
CC(C)c1ccc(Cc2cnc(NC(=O)C3=Cc4ccccc4OC3)s2)cc1,.,.,12%,.
CCc1nnsc1C(=O)NC(C)c1ccc(SC)cc1 (stereo unspecified),.,.,5%,.
NC(=O)c1ccc(C(=O)OCc2nc3ccccc3o2)cc1,.,.,12%,.
Cc1cc2nc3n(c(=O)c2n1CC(=O)Nc1ccccc1C(C)C)CCCCC3,.,.,17%,.
N#Cc1nccnc1S(=O)(=O)c1cccs1,35µM*,-11%,316%,27µM*
O=C(O)c1ccc(COc2c(F)c(F)cc(F)c2F)cc1,-4%,-1%,-27%,-5%
CC1=NN(c2ccc(F)cc2)C(=O)C1C(c1cccc(O)c1)c1c(C)[nH]n(-c2ccc(F)cc2)c1=O (stereo unspecified),-13%,-13%,149%,5.3µM*
COc1ccccc1C1CC(=O)N(c2ccc(C)cc2)C2=C1C(=O)OC2 (stereo unspecified),.,.,19%,.
Oc1ccc2ccccc2c1/C=N/c1nccs1,-3%,-4%,-21%,19µM*
Cc1ccc(CN(C)c2nc(-c3cccnc3)nc3ccccc23)o1,-18%,-10%,17%,-14%
CCN(CC)C(=O)C[n+]1ccc(C(N)=O)cc1,-9%,2%,-2%,27µM*
O=C(Cc1cccs1)Nc1nnc(Cc2ccccc2)s1,20%,-29%,45µM*,27µM*
O=C(CSc1cnc2ccccc2n1)Nc1ccc2c(c1)OCCCO2,.,.,16%,.
Cc1cccc(-c2noc(CNC(=O)CN(C)S(=O)(=O)c3ccc4ccccc4c3)n2)c1,.,.,-2%,.
CC(NC(=O)c1cccc2ccccc12)C1CC2CCC1C2 (stereo unspecified),.,.,3%,.
CCNC(=O)NC(=O)CN(Cc1ccccc1)CC(C)C(=O)OC (stereo unspecified),.,.,23%,.
Cc1ccc(Nc2ncnc3sccc23)cc1C,.,.,4%,.
CCOc1ccc(C(=O)Nc2ccc(CN3CCOCC3)cc2)cc1Br,-10%,-12%,?,30µM*
CCCCCCCOc1ccc(C(=O)c2ccccc2)cc1,.,.,43%,.
COc1cc(C(=S)N2CCOCC2)cc(OC)c1OC,?,-1%,0%,27µM*
C[C@H]1[C@@H]2[C@@H](O)C([C@H](C)C(=O)N3CCc4ccccc4C3)CC[C@@]2(C)CC[C@@H]1NC(=O)c1cnccn1 (stereo partly specified),.,.,36%,.
COc1cc(/C=C/C(=O)Nc2nnc(C(C)(C)C)s2)cc(OC)c1OC,-19%,-10%,-28%,24µM*
